T cruzi growth-1 = T. cruzi intracellular proliferation inhibitors, primary screen, cell-based, beta-gal Tulahuen parasites, NIH3T3 host, luminescence; T. cruzi beta-gal in NIH3T3, GalScreen luminescence, 90 h; inhibition, % at 8.34 µM; 5.9% of 77,000 active; AID 624255, 2012;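 active means mean inhibition above about 93%, with at least 55% of replicates each passing it, limit read from the data, passing the limit was not always enough; inconclusive means only one of those two conditions holds; inactive means neither condition holds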
C diff HTS = C. difficile growth inhibitors, primary screen, HTS; 0.25% of 86,000 active; growth activity, negative = inhibition, % at 16 µg/mL (by protocol); Clostridium difficile clinical isolate growth, OD600, 24 h; stronger effect = lower value;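 active means mean growth activity at or below -80% and every replicate also at or below -80%; inconclusive means mean at or below -80% but some replicate above -80%; inactive means mean growth activity above -80%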;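 further: 0% = DMSO wells and -100% = levofloxacin 16 µg/mL wells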
Pf Dd2 inh = P. falciparum Dd2 growth inhibitors, primary screen, SYBR Green fluorescence, single dose replicates; 72 h; stronger effect = lower value; activity change, % at 10 µM; 2.3% of 94,000 active; AID 1159554, 2015; in the data active means activity change below about -80%; inconclusive means no clear call, values can overlap the other calls
T cruzi growth-2 = T. cruzi intracellular proliferation inhibitors, confirmation, cell-based, NIH3T3 host, beta-gal parasite, luminescence, cherry-pick; T. cruzi beta-gal in NIH3T3, GalScreen luminescence, 90 h; AID 651739, 2012; 72% of 5,600 active; inhibition, % at 8.35 µM; shares compounds with T cruzi growth-1;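 active means mean replicate inhibition above about 95% and at least 55% of replicates individually reaching it, limit read from the data; inconclusive means only one of the two criteria is met; inactive means neither criterion is met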
T cruzi growth-3 = inhibitors of intracellular T. cruzi replication, confirmation, NIH3T3 host cells, beta-gal parasites, cherry-pick, set 2; shares compounds with T cruzi growth-1; T. cruzi beta-gal in NIH3T3, GalScreen luminescence, 90 h; inhibition, % at 2.09 µM; 21% of 5,600 active; AID 651740, 2012;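 active means mean inhibition above about 95%, with at least 55% of replicates also reaching it, limit read from the data; inconclusive means meets just one of the two conditions; inactive means meets neither condition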;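 further: plate controls were neutral control median for no effect and positive control median for full effect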
3T3 cytotox = cytotoxicity in mouse NIH/3T3 fibroblasts, confirmation, cytotoxicity control for T. cruzi proliferation inhibitor project, cell-based, cherry-pick, single point. NIH/3T3 viability, CellTiter-Glo ATP luminescence, 90 h. 14% of 5,600 active. cytotoxicity (signal decrease), % at 8.35 µM. shares compounds with T cruzi growth-1. AID 651742, 2012;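 active means mean signal decrease across replicates above about 35% based on untreated-well scatter, with enough replicates individually passing, limit read from the data; inconclusive means no rule stated though some were filed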;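 further: 0% = median of neutral control wells and 100% = median of positive control wells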
3T3 cytotox 2 = NIH/3T3 fibroblast cytotoxicity, confirmation, cytotoxicity control, cell-based, cherry-pick, single point, set 2 | shares compounds with T cruzi growth-1 | NIH/3T3 viability, CellTiter-Glo ATP luminescence, 90 h | inhibition, % at 24.9 µM | 56% of 5,600 active | AID 651744, 2012;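 active means mean loss of cell viability signal at or above a set limit, and enough replicates individually reaching it; inconclusive means meets only the mean limit or only the replicate share; inactive means meets neither condition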;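 further: 0% = median of neutral control wells and 100% = median of positive control wells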
The depositor's hits bear a star; ? = inconclusive; nt = not tested or not shown. An excerpt weighted towards active compounds, which were near 6.8% of everything screened.

SMILES	T cruzi growth-1	C diff HTS	Pf Dd2 inh	T cruzi growth-2	T cruzi growth-3	3T3 cytotox	3T3 cytotox 2
CO[C@@H]1CN(C)C(=O)c2ccc(NC(=O)c3cnccn3)cc2OC[C@H](C)NC[C@@H]1C	-2	nt	11	nt	nt	nt	nt
C[C@@H]1CN([C@H](C)CO)C(=O)c2cc(NC(=O)Nc3ccc(F)cc3)ccc2O[C@@H](C)CCCCO[C@H]1CN(C)Cc1ccc2c(c1)OCO2	87	20	-71	nt	nt	nt	nt
C[C@H](CO)N1C[C@H](C)[C@@H](CN(C)C(=O)Nc2ccc(C(F)(F)F)cc2)Oc2ccc(NC(=O)Nc3ccccc3)cc2CC1=O	20	15	-64	nt	nt	nt	nt
C/C=C/c1ccc2c(c1)O[C@@H](CN(C)Cc1ccccc1F)[C@H](C)CN([C@@H](C)CO)S2(=O)=O	116*	22	-22	96*	90	57*	105*
COc1cccc(NC(=O)N(C)C[C@H]2Oc3cc(-c4ccccc4OC)ccc3S(=O)(=O)N([C@@H](C)CO)C[C@H]2C)c1	nt	-4	-5	nt	nt	nt	nt
CC(C)NC(=O)N(C)C[C@@H]1Oc2ccc(NC(=O)Cn3cnnn3)cc2CC(=O)N([C@H](C)CO)C[C@@H]1C	27	-6	26	nt	nt	nt	nt
COc1ccc(C#Cc2ccc([C@H]3[C@@H](CO)N4CCCCN(C(=O)Nc5cccc(F)c5)C[C@@H]34)cc2)cc1	112*	-19	1	101*	109*	23	18
CC(C)CC#Cc1cnc2c(c1)C(=O)N([C@@H](C)CO)C[C@@H](C)[C@H](CN(C)C(=O)CC1CC1)O2	43	-3	-10	nt	nt	nt	nt
COc1ccc2c3c([nH]c2c1)[C@@H](CO)N(Cc1cccnc1)CC31CCN(C(=O)c2cccnc2)CC1	nt	5	-16	nt	nt	nt	nt
C[C@H](CO)N1C[C@H](C)[C@H](CN(C)Cc2ccc(Oc3ccccc3)cc2)Oc2cc(-c3ccncc3)ccc2S1(=O)=O	124*	28	-75	101*	104*	64*	64*
C[C@@H]1CN([C@H](C)CO)S(=O)(=O)c2ccc(-c3cncnc3)cc2O[C@@H]1CN(C)C(=O)CC1CC1	19	0	17	nt	nt	nt	nt
C[C@H]1CCCCO[C@@H](CN(C)C(=O)Nc2ccc(C(F)(F)F)cc2)[C@@H](C)CN([C@@H](C)CO)C(=O)c2cc(NC(=O)c3ccccc3)ccc2O1	102*	11	-84*	108*	113*	-5	19
CCCN(C)C[C@@H]1Oc2cc(C#CC3CCCCC3)ccc2S(=O)(=O)N([C@H](C)CO)C[C@H]1C	79	32	-20	nt	nt	nt	nt
C[C@@H]1CN([C@@H](C)CO)C(=O)c2cc(NC(=O)Nc3ccc(C(F)(F)F)cc3)ccc2O[C@@H]1CN(C)CC1CC1	5	23	-71	nt	nt	nt	nt
C[C@H](CO)N1C[C@H](C)[C@@H](CN(C)Cc2ccc(C(=O)O)cc2)Oc2c(NC(=O)c3nc4ccccc4s3)cccc2C1=O	42	0	9	nt	nt	nt	nt
COc1ccc(C#Cc2cnc3c(c2)C(=O)N([C@@H](C)CO)C[C@H](C)[C@@H](CN(C)C(=O)CC2CC2)O3)cc1	97*	-2	-67	60	31	-8	26
CO[C@@H]1CN(C)C(=O)c2ccc(NC(=O)C3CCC3)cc2OC[C@H](C)N(CC2CCCCC2)C[C@@H]1C	3	nt	-69	nt	nt	nt	nt
C[C@@H]1CN([C@@H](C)CO)S(=O)(=O)c2ccc(-c3cncnc3)cc2O[C@@H]1CN(C)Cc1ccccc1	62	-5	0	nt	nt	nt	nt
Cc1noc(C)c1S(=O)(=O)Nc1ccc2c(c1)C(=O)N([C@H](C)CO)C[C@H](C)[C@H](CN(C)S(=O)(=O)c1cccs1)OCCCC[C@H](C)O2	75	-11	-32	nt	nt	nt	nt
C[C@H](CO)N1C[C@H](C)[C@H](CN(C)Cc2ccc(C(=O)Nc3ccccc3N)cc2)Oc2c(NC(=O)c3ccncc3)cccc2C1=O	?	-3	6	105*	83	5	?
CC(C)NC(=O)Nc1ccc2c(c1)C(=O)N([C@H](C)CO)C[C@@H](C)[C@@H](CN(C)Cc1ccc(Oc3ccccc3)cc1)O2	nt	-13	0	nt	nt	nt	nt
CCC(=O)N1CCCCN2[C@H](C1)[C@H](c1ccc(-c3cccnc3)cc1)[C@@H]2CO	113*	-6	-78	34	0	6	-9
CC(C)NC(=O)Nc1ccc2c(c1)C(=O)N([C@@H](C)CO)C[C@H](C)[C@@H](CN(C)S(=O)(=O)c1ccc(Cl)cc1)OCCCC[C@H](C)O2	76	-4	-71	nt	nt	nt	nt
C/C=C/c1ccc([C@@H]2[C@@H](C#N)N(S(=O)(=O)c3cccc(F)c3)[C@@H]2CO)cc1	107*	1	-35	82	46	11	25*
COc1ccc(NC(=O)N(C)C[C@@H]2Oc3cc(-c4ccc(C)cc4)ccc3S(=O)(=O)N([C@H](C)CO)C[C@@H]2C)cc1	123*	-2	-90*	105*	85	47*	25
SMILES	T cruzi growth-1	C diff HTS	Pf Dd2 inh	T cruzi growth-2	T cruzi growth-3	3T3 cytotox	3T3 cytotox 2
C[C@@H]1CN([C@@H](C)CO)S(=O)(=O)c2ccc(-c3ccccc3)cc2O[C@@H]1CN(C)CC1CC1	71	nt	-44	nt	nt	nt	nt
COc1ccccc1S(=O)(=O)N1CC[C@@H]2[C@H](CO)Nc3ccc(-c4cccc(C#N)c4)cc3[C@@H]21	93	-2	4	nt	nt	nt	nt
Cc1noc(C)c1S(=O)(=O)Nc1ccc2c(c1)C(=O)N([C@@H](C)CO)C[C@H](C)[C@H](CN(C)C(=O)NC(C)C)OCCCC[C@H](C)O2	-48	0	8	nt	nt	nt	nt
COc1cccc(S(=O)(=O)Nc2ccc3c(c2)[C@@H]2C[C@H](CC(=O)NCC(F)(F)F)O[C@@H](CO)[C@@H]2O3)c1	-50	0	5	nt	nt	nt	nt
C[C@H]1CN([C@@H](C)CO)C(=O)c2ccccc2-c2ccccc2CO[C@@H]1CN(C)C(=O)Nc1ccnc(N2CCOCC2)c1	108*	-8	-3	101*	?	7	14
OC[C@@H]1[C@@H](c2ccc(-c3ccc(F)cc3)cc2)[C@@H]2CN(CCC(F)(F)F)CCCCN12	48	25	-29	nt	nt	nt	nt
Cn1cnc(S(=O)(=O)N2CCCCN3[C@H](C2)[C@@H](c2ccc(-c4cccc(F)c4)cc2)[C@@H]3CO)c1	103*	-12	34	96*	5	6	?
CCc1csc(N2[C@H](C#N)[C@H](c3ccc(-c4cccc(F)c4)cc3)[C@@H]2CO)n1	92	7	-40	nt	nt	nt	nt
COc1cccc(S(=O)(=O)Nc2ccc3c(c2)[C@H]2C[C@@H](CC(=O)NC4CCCCC4)O[C@H](CO)[C@H]2O3)c1	15	43	-18	nt	nt	nt	nt
C[C@@H]1CN([C@@H](C)CO)C(=O)Cc2cc(NC(=O)C3CCCCC3)ccc2O[C@@H]1CN(C)S(C)(=O)=O	22	1	18	nt	nt	nt	nt

Screening results (PubChem BioAssay)
